Data: PubChem BioAssay (NCATS)
Inconclusive results are not listed. Calls of active or inactive are those of the source. Calls come from the whole dose curve; as a rule, active = well fitted cell-killing curve with a large enough effect; inconclusive = small, poorly fitted or top-dose-only effect, or effect the other way; inactive = no such curve, though single readings can be large or run the other way.

What was measured:
[1] = Quantitative High-Throughput drug screen in 47 multiple myeloma cell lines against the NCATS MIPE library collection: PE2_PLB cell viability assay (AID 1919869); note: nearly all actives have a fitted effect of over 35% in size
How it was run: (§1)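 ATP-based luminescence (CellTiter-Glo, 5 min RT incubation) quantified surviving cells following two days' treatment with MIPE 4.0 agents at 37 °C, 5% CO2.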

[2] = Quantitative High-Throughput drug screen in 47 multiple myeloma cell lines against the NCATS MIPE library collection: PCM6_Riken cell viability assay (AID 1919870); note: nearly all actives have a fitted effect of over 30% in size
How it was run: as §1

[3] = Quantitative High-Throughput drug screen in 47 multiple myeloma cell lines against the NCATS MIPE library collection: OPM2_DSMZ cell viability assay (AID 1919872); note: nearly all actives have a fitted effect of over 30% in size
How it was run: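 Luminescent ATP measurement with CellTiter-Glo gives viability, scaled between DMSO-only wells (100%) and media-only wells (0%). Cells, 500 per well, faced library compounds for 48 hours at 37C.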

[4] = Quantitative High-Throughput drug screen in 47 multiple myeloma cell lines against the NCATS MIPE library collection: RPMI8226_ATCC cell viability assay (AID 1919871); note: nearly all actives have a fitted effect of over 30% in size
How it was run: as §1

[5] = Quantitative High-Throughput drug screen in 47 multiple myeloma cell lines against the NCATS MIPE library collection: KMS11_JCRBsus cell viability assay (AID 1919873); note: nearly all actives have a fitted effect of over 50% in size
How it was run: as §1

[6] = Quantitative High-Throughput drug screen in 47 multiple myeloma cell lines against the NCATS MIPE library collection: KMS28BM_JCRB cell viability assay (AID 1919874); note: nearly all actives have a fitted effect of over 35% in size
How it was run: as §1
Potency is the fitted concentration of half-maximal effect.

| SMILES | Potency [1] | Potency [2] | Potency [3] | Potency [4] | Potency [5] | Potency [6] |
| --- | --- | --- | --- | --- | --- | --- |
| CC(=O)NC(C)c1ccc(Oc2ccc(OC(C)C)cc2)cc1 (centres undefined) | 16.6 µM (active) | 16.6 µM (active) | 8.33 µM (active) |  |  |  |
| C[C@@H]1CN(Cc2ccc(F)cc2)[C@@H](C)CN1C(=O)c1cc2c(C(=O)C(=O)N(C)C)cn(C)c2cc1Cl | 16.6 µM (active) | 18.7 µM (active) | inactive |  |  |  |
| Cn1cnc([N+](=O)[O-])c1Sc1ncnc2nc[nH]c12 | 14.8 µM (active) | 11.8 µM (active) | 0.833 µM (active) | 0.935 µM (active) |  |  |
| Cc1[nH]c(=O)c(C#N)cc1-c1ccncc1 | 11.8 µM (active) | 7.43 µM (active) | inactive | inactive | inactive | 11.8 µM (active) |
| CN(C)c1ccc(Nc2nc(N)n(C(=O)c3c(F)cccc3F)n2)cc1 | 5.9 µM (active) | 13.2 µM (active) |  | inactive |  |  |
| CS(=O)(=O)c1cccc(CNc2nc(Nc3ccc4c(c3)CCC(=O)N4)ncc2C(F)(F)F)c1 | 18.7 µM (active) | 7.43 µM (active) | 20.9 µM (active) | 18.7 µM (active) | 8.33 µM (active) |  |
| CN(C)c1ccc(C2Nc3ccc4ccccc4c3C3=C2C(=O)CC(C)(C)C3)cc1Br (centres undefined) | 5.26 µM (active) | inactive | inactive |  |  |  |
| NC(=O)C1CCCc2c1[nH]c1ccc(Cl)cc21 (centres undefined) | 16.6 µM (active) | 16.6 µM (active) | inactive | inactive | inactive |  |
| Cc1cc(Nc2nc(N[C@@H](C)c3ncc(F)cn3)ncc2Cl)n[nH]1 | 10.5 µM (active) | 6.62 µM (active) |  | 11.8 µM (active) |  |  |
| COc1ccc(-c2oc3cc(OC)ccc3c2C(=O)c2ccc(C#N)cc2)cc1 | inactive | 5.26 µM (active) | inactive |  | inactive |  |
